Measured values reported in PubChem BioAssay (NCATS).
Several values for one entry are separate records, joined by “and”; a condition that tells them apart may be missing. Equal values may be shown once.

target: Cytochrome P450 3A4 (Homo sapiens) (UniProt P08684); test: qHTS Assay for Activators of Cytochrome P450 3A4 (AID 885); details: recombinant CYP3A4, Luciferin-PPXE luminescence, 60 min; series mostly up to 57.1 µM; activity change, positive = activation: at the top concentration; note: nearly all actives have a fitted effect of over 65% in size
Method in brief: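 20nM CYP3A4 + 25uM Luciferin-PPXE (=KM), 200mM KPO4; cpd 10 min RT; NADPH regen, 60 min RT; stop w/ detection buffer, 20 min; luminescence. Normalized to 57 uM ketoconazole.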

Chain of Cytochrome P450 3A4 (Homo sapiens) (P08684 whole entry, looked up): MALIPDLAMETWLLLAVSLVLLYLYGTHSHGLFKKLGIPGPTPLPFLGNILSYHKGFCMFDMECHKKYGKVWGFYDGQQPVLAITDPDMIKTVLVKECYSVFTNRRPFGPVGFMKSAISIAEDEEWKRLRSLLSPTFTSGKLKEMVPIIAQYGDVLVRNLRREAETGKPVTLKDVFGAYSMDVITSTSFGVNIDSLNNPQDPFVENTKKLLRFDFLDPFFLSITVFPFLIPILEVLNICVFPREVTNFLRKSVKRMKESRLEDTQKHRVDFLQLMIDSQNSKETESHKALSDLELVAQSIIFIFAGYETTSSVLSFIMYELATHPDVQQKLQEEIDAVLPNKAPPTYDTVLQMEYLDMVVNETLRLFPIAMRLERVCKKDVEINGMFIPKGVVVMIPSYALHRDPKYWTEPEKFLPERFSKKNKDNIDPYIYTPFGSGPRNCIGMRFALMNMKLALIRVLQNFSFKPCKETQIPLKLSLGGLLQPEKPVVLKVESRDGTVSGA

Activity change, positive = activation, inactive:
C/C(CCC(=O)OC[C@@H]1O[C@H](C#Cc2ccccc2)C=C[C@@H]1Oc1ccc(C)cc1)=N/OC[C@@H](O)COCc1ccco1 -90.6% [at 11.4 µM], COC(=O)c1cccc(C23CC4(C2)[C@H](CN(C)[C@@H]4c2ccccc2)C3c2ccc(C(F)(F)F)cc2)c1 (stereo not given in full) -60.2%, Cc1ccc2oc(=O)c3c4cc(O)c(O)cc4oc3c2c1 -78%, COC(=O)c1ccc(C23CC4(C2)[C@H](CN(Cc2cccnc2)[C@@H]4c2ccccc2)C3c2ccccc2)cc1 (stereo not given in full) -113%, CCC1=C(OC(=O)N(CC)CC)N2C(=O)OC(=NCC(=O)OC)[C@]2(Cc2ccccc2)[C@H]2C1=CC[C@H]1C(=O)N(CC(=O)OC)C(=O)[C@H]12 -68.7%, CCC1=C(OC(=O)N(CC)CC)N2C(=O)OC(=NCC3CC3)[C@]2(Cc2ccccc2)[C@H]2C1=CC[C@H]1C(=O)N(C)C(=O)[C@H]12 -93.7%, COC(=O)C/C=C\[C@@H](C)[C@@H](/C=N\OCC[C@H]1C=C[C@H](OC(C)=O)[C@@H](COC(C)=O)O1)NS(=O)(=O)c1ccc(C)cc1 -95.4% [at 11.4 µM], CCCNC(=O)OC[C@@H]1O[C@H](CCO/N=C\C[C@H]2C=C[C@H](OC(C)=O)[C@@H](COC(C)=O)O2)C=C[C@@H]1Oc1ccc(OC)cc1 -95.4% [at 11.4 µM], C#CCCCO/N=C1/C[C@@H](O)[C@@H](O)[C@@H]2[C@H]3C(=O)N(c4ccc(F)cc4F)C(=O)[C@@H]3CC[C@H]12 -60.2% [at 11.4 µM], Clc1ccc(C2[C@H]3CN(Cc4cccnc4)[C@H](c4ccccc4)C34CC2(c2ccccc2)C4)cn1 (stereo not given in full) -99.7%, Cn1c(N)c(C(=O)COC(=O)c2cc(-c3ccccc3)nc3ccccc23)c(=O)n(C)c1=O -61.9%, COC(=O)c1cccc(C23CC4(C2)[C@H](CN(CC2CCCCC2)[C@@H]4c2ccccc2)C3c2ccccc2)c1 (stereo not given in full) -68.3%, CCC1=C2CC[C@H]3C(=O)NC(=O)[C@H]3[C@H]2[C@@]2(Cc3ccccc3)C(=NCC3CC3)OC(=O)N2C1=O -88.7%, CCC1=C(OC(=O)N(CC)CC)N2C(=O)OC(=NCC(=O)OC)[C@]2(Cc2ccccc2)[C@H]2C1=CC[C@H]1C(=O)N(c3ccccc3)C(=O)[C@H]12 -80.7%, COC(=O)N1[C@H](Cc2ccccc2)C=C[C@]1(C)C(=O)NCc1ccc(N(C)C)cc1 -77.3%, CCN1C(=O)[C@H]2[C@H]3[C@H](O)[C@H](O)C/C(=N/O[C@@H](C)c4cc(-c5c(C)cc(C)cc5C)no4)[C@@H]3CC[C@@H]2C1=O -72.9% [at 11.4 µM], COC(=O)c1ccc(C(/C=C/[C@@H](C)C(=O)N(C)Cc2ccccc2)NC(=O)OCc2ccccc2)cc1 (stereo not given in full) -105%, CCCNC(=O)OC[C@@H]1O[C@H](c2ccccc2)C=C[C@@H]1Oc1ccc(OC)cc1 -82.9% [at 11.4 µM], COC(=O)CNC(=O)[C@@]1(C)C=C[C@@H](Cc2ccccc2)N1C(=O)OC -69.1%, CNC1=C(Br)C(=O)c2ccncc2C1=O -101%, CCC1=C(OC(=O)N(CC)CC)N2C(=O)OC(=NCC(=O)OC)[C@]2(Cc2ccccc2)[C@H]2C1=CC[C@H]1C(=O)N(C)C(=O)[C@H]12 -94.1%, COc1ccc(O[C@H]2C=C[C@@H](c3ccccc3)O[C@@H]2CO/N=C\[C@@H](C)[C@H](OCc2ccccc2)C(C)C)cc1 -73.9% [at 11.4 µM], CCC1=C(OC(=O)N(CC)CC)N2C(=O)OC(=NCCOC)[C@]2(C)[C@H]2C1=CC[C@H]1C(=O)N(CC(=O)OC)C(=O)[C@H]12 -86.3%, CCC1=C2CC[C@H]3C(=O)N(CC(=O)OC)C(=O)[C@H]3[C@H]2[C@@]2(C)C(=O)N(Cc3ccccc3)C(=O)N2C1=O -79.4%, COC(=O)c1ccc(C23CC4(C2)[C@H](CN(CC2CCCCC2)[C@@H]4c2ccccc2)C3c2ccc(Cl)nc2)cc1 (stereo not given in full) -68.7%, CC(C)=CCC/C(C)=C/CO/N=C1/C[C@@H](O)[C@@H](O)[C@@H]2[C@@H]3C(=O)N(Cc4ccc5c(c4)OCO5)C(=O)[C@H]3CC[C@H]12 -115% [at 11.4 µM], C[C@]1(C(=O)NCCN2CCOCC2)C=C[C@@H](Cc2ccccc2)N1C(=O)c1ccccc1 -99.1%, COc1ccc(O[C@H]2C=C[C@@H](c3ccccc3)O[C@H]2COC(=O)CC/C(C)=N\O[C@@H](C)CN2CCCCc3nc(C)c(C)cc32)cc1 -114% [at 11.4 µM], COC(=O)[C@@H]1C[C@@]2(O)[C@@H](O)[C@@H](O)[C@@H](O)C[C@H]2N1Cc1ccc(C(C)(C)C)cc1 -60.5%, CCC1=C2CC[C@H]3C(=O)N(c4ccccc4)C(=O)[C@H]3[C@H]2[C@@]2(Cc3ccccc3)C(=NCC3CC3)OC(=O)N2C1=O -100%, C=CC[C@@H]1C=C[C@@H](O/N=C\[C@@H](OC)[C@H](C)/C=C\CC(=O)OC)[C@@H](CO)O1 -64.1% [at 11.4 µM], Cc1cc2c(nc1C)CCCCN2C[C@H](C)O/N=C\[C@@H](C)[C@H](OCc1ccccc1)C(C)C -76.1% [at 11.4 µM], C=CC[C@@H]1C=C[C@H](O/N=C(\C)CCN2CCc3nc(-c4ccccc4)c(-c4ccccc4)cc3C2)[C@H](CO)O1 -81.8% [at 11.4 µM], C/C(CCC(=O)OC[C@@H]1O[C@H](C#Cc2ccccc2)C=C[C@@H]1Oc1ccc(C)cc1)=N/OC[C@@H](O)[C@H]1O[C@H]2OC(C)(C)O[C@H]2[C@@H]1O -117% [at 11.4 µM], CCC1=C(OC(=O)N(CC)CC)N2C(=O)OC(=NCCc3c[nH]c4ccccc34)[C@]2(C)[C@H]2C1=CC[C@H]1C(=O)N(CC(=O)OC)C(=O)[C@H]12 -116%, C/C(CCN1CCCc2nc(C)c(C)cc21)=N\O[C@@H](C)c1cn([C@H](CO)Cc2ccccc2)nn1 -60.4% [at 11.4 µM] and -67% [at 11.4 µM], COc1cccc([C@@H]2Oc3ccc(OC)cc3/C(=N/O[C@@H](C)c3cn([C@H]4COC[C@H]4O)nn3)[C@@H]2O)c1 -74.6% [at 11.4 µM], C#CCCCO/N=C1/C[C@@H](O)[C@@H](O)[C@@H]2[C@@H]3C(=O)N([C@@H](C)c4ccccc4)C(=O)[C@H]3CC[C@@H]12 -86% [at 11.4 µM], COC(=O)c1cccc(C23CC4(C2)[C@H](CN(Cc2ccc(C(F)(F)F)cc2)[C@@H]4c2ccccc2)C3c2ccccc2)c1 (stereo not given in full) -61%, CCC1=C2CC[C@H]3C(=O)N(CC)C(=O)[C@H]3[C@H]2[C@@]2(Cc3ccccc3)C(=O)N(CCOC)C(=O)N2C1=O -96.2%
